The source made the active and inactive calls. Rule for the calls: active = hit-call score of the fitted dose curve at least 0.9, where 1 is the maximum; inactive = score below 0.9.

A short description of the test: ATG_NF_kB_CIS: Attagene CIS-FACTORIAL HepG2 Assay for human Nuclear Factor Kappa B (NF-kB) (AID 2282991). The following applies: HepG2 Attagene cis-factorial NF-kB reporter mRNA; actives raise or lower the signal. The procedure, abridged: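 Fluorescence of labelled RT-PCR products separated by capillary electrophoresis gives reporter mRNA levels from transfected HepG2 cells exposed 24 h; values are fitted in both directions relative to DMSO.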
For the compound `C[C@]12CC[C@H](O)CC1=CC[C@@H]1[C@@H]2CC[C@]2(C)C(=O)CC[C@@H]12`, the outcome was inactive.
In the case of `COc1cccc(C=O)c1`, the compound was called inactive.
On to `O=C(O)Cc1ccccc1`, for which the outcome was inactive.
`CCCCCCCCC(=O)NCc1ccc(O)c(OC)c1`: the call was inactive.
As for `CC(C)(c1ccc(OCC2CO2)cc1)c1ccc(OCC2CO2)cc1` (stereo not given), the compound was called inactive.
As to `Cl/C=C\C[N+]12CN3CN(CN(C3)C1)C2`, the AC50 – broadly, the midpoint of the concentration-response curve, whichever way the signal moves – was 53.6 µM (active).
As to `C=CCc1ccc(OC)cc1`, the compound was classed as inactive.
The same measure, in the same setting: the result for `Fc1ccc(C2(Cn3cncn3)OC2c2ccccc2Cl)cc1` (stereo not given) reads “inactive”.
Regarding `CCOC(=O)CP(=O)(OCC)OCC`, the outcome was inactive.
Regarding `NC(=S)Nc1ccccc1`, the call was inactive.
For the compound `CC1(C)CCC(Cc2ccc(Cl)cc2)C1(O)Cn1cncn1` (stereo not given), the compound was called inactive.
Turning to `ClC1=C(Cl)[C@]2(Cl)[C@@H]3[C@@H](Cl)[C@@H](Cl)C[C@@H]3[C@@]1(Cl)C2(Cl)Cl`, the result was inactive.
With `Cc1ccc(N)cc1Cl`, the outcome was inactive.
`CC(=O)C=C(C)C`: the outcome was inactive.
The same measure, in the same setting: in the case of `CCOP(OCC)OCC` it was “inactive”.

(Values after PubChem BioAssay (EPA / NIEHS).)
